# In PubChem BioAssay AID1745853 (National Center for Advancing Translational Sciences (NCATS), 2022):
# In all, about 25,000 compounds went through this assay and about 970 (3.9%) were called active. Inconclusive results (about 8%) are left out. No rule for the calls is given here. This excerpt belongs to a sample that is enriched for actives.
# What was measured:
# Experiment in all cases: Primary Screen for Target Class Profiling of Small Molecule Inhibitors of Methyltransferases
# [1] = biological target: Catechol O-methyltransferase (Homo sapiens) (UniProt P21964); settings: purified enzyme, MTase-Glo SAH luminescence; activity change, negative = inhibition: at 40 µM, stronger effect = lower value; outcome: 40 uM
# Chain of Catechol O-methyltransferase (Homo sapiens) (P21964 whole entry, looked up): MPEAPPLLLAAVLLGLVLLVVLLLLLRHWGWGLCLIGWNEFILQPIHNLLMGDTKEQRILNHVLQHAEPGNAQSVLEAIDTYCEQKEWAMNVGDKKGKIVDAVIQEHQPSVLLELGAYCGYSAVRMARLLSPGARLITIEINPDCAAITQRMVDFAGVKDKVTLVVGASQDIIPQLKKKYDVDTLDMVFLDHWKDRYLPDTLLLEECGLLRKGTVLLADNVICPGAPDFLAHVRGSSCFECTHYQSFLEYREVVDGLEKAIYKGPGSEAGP
# Outline: (§1)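 Each enzyme was reacted with SAM and its substrate, with compounds tested once at 40 uM; SAH formed was read by MTase-Glo luminescence.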
# [2] = biological target: Glycine N-methyltransferase (Homo sapiens) (UniProt Q14749); settings: purified enzyme, MTase-Glo SAH luminescence; measured here: GNMT inhibition; at 40 µM; stronger effect = lower value
# Chain of Glycine N-methyltransferase (Homo sapiens) (Q14749 whole entry, looked up): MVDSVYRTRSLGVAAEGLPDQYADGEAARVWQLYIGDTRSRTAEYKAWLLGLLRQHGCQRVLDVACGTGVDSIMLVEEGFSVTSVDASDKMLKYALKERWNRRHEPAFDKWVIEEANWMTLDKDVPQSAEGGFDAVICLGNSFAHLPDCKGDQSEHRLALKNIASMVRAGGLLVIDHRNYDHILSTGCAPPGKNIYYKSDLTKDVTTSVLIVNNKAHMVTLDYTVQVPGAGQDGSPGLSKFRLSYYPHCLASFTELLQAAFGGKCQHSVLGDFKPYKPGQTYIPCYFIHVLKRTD
# Outline: as §1
# [3] = biological target: Guanidinoacetate N-methyltransferase (Homo sapiens) (UniProt Q14353); settings: purified enzyme, MTase-Glo SAH luminescence; measured here: GAMT inhibition; at 40 µM; stronger effect = lower value
# Outline: as §1
# [4] = biological target: Histamine N-methyltransferase (Homo sapiens) (UniProt P50135); settings: purified enzyme, MTase-Glo SAH luminescence; measured here: HNMT inhibition; at 40 µM; stronger effect = lower value
# Chain of Histamine N-methyltransferase (Homo sapiens) (P50135 whole entry, looked up): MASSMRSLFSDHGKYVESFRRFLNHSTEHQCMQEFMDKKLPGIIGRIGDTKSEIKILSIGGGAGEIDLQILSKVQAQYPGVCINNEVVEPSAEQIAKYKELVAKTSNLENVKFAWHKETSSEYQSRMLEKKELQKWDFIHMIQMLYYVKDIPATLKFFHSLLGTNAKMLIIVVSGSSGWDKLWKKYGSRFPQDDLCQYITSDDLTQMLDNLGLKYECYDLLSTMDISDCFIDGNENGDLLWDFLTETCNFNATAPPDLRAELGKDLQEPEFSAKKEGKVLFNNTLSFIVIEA
# Outline: as §1
# [5] = biological target: Nicotinamide N-methyltransferase (Homo sapiens) (UniProt P40261); settings: purified enzyme, MTase-Glo SAH luminescence; measured here: NNMT inhibition; at 40 µM; stronger effect = lower value
# Chain of Nicotinamide N-methyltransferase (Homo sapiens) (P40261 whole entry, looked up): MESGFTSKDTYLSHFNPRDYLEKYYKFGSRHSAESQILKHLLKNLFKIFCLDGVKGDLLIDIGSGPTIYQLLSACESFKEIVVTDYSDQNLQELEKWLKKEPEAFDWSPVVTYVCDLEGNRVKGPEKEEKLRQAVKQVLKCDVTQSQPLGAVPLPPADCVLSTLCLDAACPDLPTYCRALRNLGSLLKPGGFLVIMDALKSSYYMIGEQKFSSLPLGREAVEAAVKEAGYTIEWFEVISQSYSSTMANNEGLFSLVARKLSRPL
# Outline: as §1
# [6] = biological target: Phenylethanolamine N-methyltransferase (Homo sapiens) (UniProt P11086); settings: purified enzyme, MTase-Glo SAH luminescence; measured here: PNMT inhibition; at 40 µM; stronger effect = lower value
# Chain of Phenylethanolamine N-methyltransferase (Homo sapiens) (P11086 whole entry, looked up): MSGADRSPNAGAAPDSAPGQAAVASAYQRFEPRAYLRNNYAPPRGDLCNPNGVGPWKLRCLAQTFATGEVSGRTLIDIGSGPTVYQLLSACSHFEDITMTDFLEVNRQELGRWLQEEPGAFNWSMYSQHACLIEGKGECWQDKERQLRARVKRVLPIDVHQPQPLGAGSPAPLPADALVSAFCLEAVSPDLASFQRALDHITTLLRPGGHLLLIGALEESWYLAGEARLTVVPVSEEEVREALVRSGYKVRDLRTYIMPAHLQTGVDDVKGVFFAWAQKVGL
# Outline: as §1
# % is scaled to controls: 0 for no effect and ±100 for the full control effect.
SMILES,"activity change, negative = inhibition [1]","activity change, negative = inhibition [2]","activity change, negative = inhibition [3]","activity change, negative = inhibition [4]","activity change, negative = inhibition [5]","activity change, negative = inhibition [6]"
COc1cc(C)c(C(=O)Oc2cc(C)c(C(=O)Oc3cc(C)c(C(=O)NC(C)C(=O)O)c(O)c3)c(O[C@@H]3O[C@H](CO)[C@@H](O)[C@H](O)[C@H]3OC(C)=O)c2)c(OC)c1 (stereo partly drawn),-0.843% (inactive),-0.029%,0.21%,6.89%,-10.4%,-0.399%
CC1(C)[C@H](Cc2cc(-c3ccccc3)on2)C[C@@H]1NCC1CC1,-5.01% (active),-5.31%,-6%,-40.7%,-19.5%,-50.1%
Cc1nonc1OCCn1ccnc1-c1cn(C2CCNCC2)nn1,0.411% (inactive),-2.5%,-0.534%,-2.48%,-2.16%,-1.03%
CN(CC(=O)N1CCC2(CCNCC2)CC1)Cc1cccnc1,-5.94% (inactive),-3.63%,-4.3%,-5.87%,-4.19%,-3.85%
Cc1c(NC(=O)c2cc(C(N)=O)nc3cc(F)ccc23)c(C(F)(F)F)nn1Cc1ccc(C#N)cc1,-4.71% (inactive),-5.91%,-2.28%,3.43%,-13.8%,1.39%
Cc1cc2c(cc3n2CC(C)(C(=O)NC2CCCCCC2)N(Cc2cccs2)C3=O)o1 (stereo not drawn),-1.18% (inactive),-9.3%,4.66%,-6.23%,-21%,-2.94%
CCCc1sc(NC(=O)C[C@H]2NC(=O)c3ccccc3NC2=O)nc1C(=O)OC,-0.596% (active),-52%,0.55%,-1.11%,-24.7%,-7.16%
COc1cc(O)c(C(=O)CCc2ccc(O)cc2)c(O[C@@H]2O[C@H](CO)[C@@H](O)[C@H](O)[C@H]2O)c1,-58.4% (active),-3.53%,-12.8%,2.69%,-20.7%,-1.39%
Cn1ccc(Nc2cc3c(cn2)CN(CCc2ccccc2)CCN3)n1,-9.44% (active),-10.2%,-12.2%,-92.8%,-17.5%,-56.1%
Cc1cc(Nc2cc(N3CCN(C)CC3)nc(Sc3ccc(NC(=O)C4CC4)cc3)n2)n[nH]1,-3.15% (active),-71.8%,5.06%,-13.3%,-11.1%,-0.531%
CCCCCCc1cc2c(-c3ccccc3)cc(=O)oc2cc1OCC(N)=O,-7.58% (inactive),-9.86%,1.37%,-0.051%,-9%,-8.85%
Cc1ccc(C(=O)COC(=O)C(Cc2c[nH]c3ccccc23)NC(=O)c2ccc(Br)cc2)cc1 (stereo not drawn),9.4% (inactive),10.7%,0%,6.18%,-1.05%,1.41%
COC[C@H]1NC(=O)CC[C@H]1C(=O)N1CCN(c2cccc(C)c2)CC1,-9.6% (inactive),-5.9%,-7.51%,-3.65%,-13.6%,-21.5%
COc1ccc2cc3n(c2c1)CC(C)(C(=O)NC1CCCC1)N(CCc1ccc(SC)cc1)C3=O (stereo not drawn),-1.16% (inactive),0.148%,0%,3.11%,-0.661%,-4.18%
C=CCn1c(=O)c2ccc(C(=O)NC(C)C)cc2n2c(=O)n(CC(=O)NCc3ccccc3)nc12,0.329% (inactive),7.7%,1.61%,12.5%,0.93%,4.28%
O=C(c1ccc(C(F)(F)F)cc1)N1CCC2(COc3ccncc3[S+](=O)([O-])N2)C1 (stereo not drawn),-0.613% (inactive),-4.6%,-3.02%,-0.962%,-5.7%,-0.429%
Cc1cc2c(cc1S(=O)(=O)NCc1ccc3c(c1)OCO3)n(C)c(=O)n2C,13.6% (inactive),12.8%,1.49%,9.41%,2.71%,6.83%

SMILES,"activity change, negative = inhibition [1]","activity change, negative = inhibition [2]","activity change, negative = inhibition [3]","activity change, negative = inhibition [4]","activity change, negative = inhibition [5]","activity change, negative = inhibition [6]"
COCCOc1cc(=O)n2c(c1C(=O)NCc1ccccc1)CCOCC2,-1.21% (inactive),1.04%,-0.934%,1.39%,-1.22%,1.39%
CCCNC(=O)Cn1ccc2cc(S(=O)(=O)N3CCCCC3)ccc21,4.84% (inactive),9.68%,1.89%,7.8%,9.14%,4.01%
COc1ccccc1N1CCN(S(=O)(=O)c2cc3c(cc2C)n(C)c(=O)n3C)CC1,8.56% (inactive),5.66%,0%,4.91%,-2.8%,0.426%
CCOc1ccc(N2C(=O)c3cc(-c4ccc(OC)cc4)nn3CC2(C)C(=O)NCc2ccccc2OC)cc1 (stereo not drawn),4.86% (inactive),7.45%,4.82%,9.26%,5.96%,0.163%
CCOCCCN1C(=O)c2cc3ccccc3n2CC1(C)C(=O)NCCC(C)C (stereo not drawn),4% (inactive),6.59%,4.89%,8.93%,10.6%,0.52%
Cc1cnc(C2CCC2)n1C1CCN(C(=O)CCC2CCCC2)CC1,-0.614% (active),-2.95%,3.19%,-52.2%,-10.2%,12.5%
O=C(NCc1ccc(Cl)cc1)c1cc(-c2ccc[nH]2)n[nH]1,-7.05% (inactive),-26.5%,-7.92%,-7.72%,-8.3%,2.91%
COc1ccc(C(=O)N2CCN(C(=O)N3CC4CC(C3)[C@H]3CCCC(=O)N3C4)CC2)c(OC)n1 (stereo partly drawn),1.98% (inactive),-0.248%,0.955%,0.52%,-3.64%,0.052%
CCC(=O)N1Cc2ccccc2OC2(CCN(C(C)C)CC2)C1,-1.54% (inactive),-3.35%,-0.819%,0.171%,-3.98%,-4.26%
Oc1cc2c(cc1O)CN(C(=S)NCCc1ccc(Cl)cc1)CCC2,143% (active),-83%,4.04%,-4.18%,-9.24%,0.975%
COc1cc2c(cc1O)NC(=O)CC2c1cn[nH]c1-c1cc(C)ccc1C (stereo not drawn),-43% (active),-48.4%,-38.7%,-60.8%,-38.3%,-13.5%
O=C(O)CC1CCC(c2ccc(-c3ccc(Nc4ccc(C(F)(F)F)nc4)cn3)cc2)CC1 (stereo not drawn),17.9% (active),-52.1%,-12.8%,1.31%,-35.3%,-4.28%
COc1ccc(-c2ncc3c(n2)OCCN(Cc2ccccc2)C3=O)cn1,-3.7% (inactive),-12%,-5.92%,-5.55%,-19.1%,-28.2%
C[C@@H]1CC[C@]2(C(=O)O[C@@H]3O[C@H](CO)[C@@H](O)[C@H](O)[C@H]3O)CC[C@]3(C)C(=CCC4[C@@]5(C)C[C@@H](O)[C@H](O)[C@](C)(C(=O)O)C5CC[C@]43C)[C@@H]2[C@]1(C)O (stereo partly drawn),4.37% (inactive),6.36%,4.44%,15.1%,-9.25%,7.5%
CC(C)Cn1c(=O)c2ccccc2n2c(CCC(=O)N3CCN(c4cccc(Cl)c4)CC3)nnc12,-9.54% (active),-27.4%,-4.12%,-10.4%,-53.7%,-12.4%
CCC(CC)C(=O)NC[C@H]1O[C@@H](CC(=O)N2CCC(C)CC2)[C@H](O)[C@@H]1O,0.159% (inactive),-5.41%,-3.2%,0.02%,-4.29%,-0.431%
